According to PubChem BioAssay AID1159580 (chemical genetic matrix, 2015):
The campaign covered roughly 5,500 compounds. About 2,000 (36%) were called active. Roughly 18% stayed inconclusive and do not appear here. Rule as the data show it: active = normalized growth mostly below about 0.91 (no sharp cut-off); inconclusive = no clear call, values can overlap the other calls; inactive = mostly above about 0.92. The list shows a part of the results.

Assay: chemical genetic growth profiling, strain panel (AID 1159580);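 also: tested at 20 µM; growth read once vehicle control cultures reached saturation at 30 °C; 1 = growth at the plate median or of vehicle wells; lower values mean less growth of the strain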
Conditions: S. cerevisiae deletion strains, growth OD

Measured: normalized growth

Cc1cn([C@H]2C=C[C@@H](CO)O2)c(=O)[nH]c1=O
inactive: locus YAL040C, strain CLN3, hits give low values 0.999 | locus YCL061C, strain MRC1 (second series), hits give low values 1.01 | locus YDR363W, strain ESC2, hits give low values 0.976 | locus YER002W, strain NOP16, hits give low values 1 | locus YGR078C, strain PAC10, hits give low values 1.02 | locus YMR263W, strain SAP30, hits give low values 0.998 | locus YMR307W, strain GAS1, hits give low values 0.994 | locus YNL175C, strain NOP13, hits give low values 0.993 | locus YNL197C, strain WHI3, hits give low values 0.995 | locus YNL224C, strain SQS1, hits give low values 1 | locus YNL322C, strain KRE1, hits give low values 0.994 | locus YOR083W, strain WHI5 (second series), hits give low values 1.06 | locus YPL055C, strain LGE1, hits give low values 0.974 | locus YPL241C, strain CIN2, hits give low values 1
